Results reported in PubChem BioAssay (NCATS).
Values joined by “and” are separate entries in the source; they are usually repeats but may differ in a detail not shown here. Identical values can stand only once. Inconclusive results are not listed. More than one record can exist for a structure, and the calls need not agree. Active and inactive are the calls of the source. The call rests on the fitted dose curve; in most records, active means well fitted curve in the direction sought with a large enough effect; inconclusive means small, poorly fitted or top-dose-only effect, or another doubt; inactive means no such curve, though single readings can be large; an effect the other way counts as inactive or inconclusive.

Key:
CRL-7250 = normal cell line; assay: Cytotoxic Profiling of Annotated Libraries Using Quantitative High-Throughput Screening (AID 1296008); conditions: Five cell lines viability, CellTiter-Glo ATP luminescence, 48-72 h; max response: hits give low values; further: nearly all actives have a fitted effect of over 60% in size; further: potency means the concentration at half of the fitted maximal effect; on max response: on the % scale 0 is the no-effect control and ±100 the full control effect
How it was run: (§1)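 Cells exposed to compounds for 48 or 72 hr at 37 degrees Celsius. Viability read as ATP-coupled luminescence with CellTiter-Glo after 10 min at room temperature.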

HEK293 = assay: as above; conditions: Five cell lines viability, CellTiter-Glo ATP luminescence, 48-72 h; max response: hits give low values
How it was run: as §1

HaCat [1] = assay: as above; conditions: Five cell lines viability, CellTiter-Glo ATP luminescence, 48-72 h; max response: hits give low values
How it was run: as §1

KB-3-1 = assay: as above; conditions: Five cell lines viability, CellTiter-Glo ATP luminescence, 48-72 h; max response: hits give low values
How it was run: as §1

NIH3T3 [2] = assay: as above; conditions: Five cell lines viability, CellTiter-Glo ATP luminescence, 48-72 h; max response: hits give low values
How it was run: as §1

HACAT [3] = assay: qHTS assay to identify novel small-molecules to repurpose for Merkel cell carcinoma treatment (AID 1296009); conditions: MCC and control cell lines, CellTiter-Glo viability, 72 h; at 44.8 µM (top of the series) unless noted; further: nearly all actives have a fitted effect of over 60% in size
How it was run: (§2)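 Dose-response viability screen; 72 hr exposure at 37 degree celsius; CellTiter-Glo added, 10 min room temperature, luminescence read; RLUs scaled between no-cell and DMSO wells.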

HEK293T = assay: as above; conditions: MCC and control cell lines, CellTiter-Glo viability, 72 h; series mostly up to 44.8 µM
How it was run: as §2

NIH3T3 [4] = assay: as above; conditions: MCC and control cell lines, CellTiter-Glo viability, 72 h; at 44.8 µM (top of the series) unless noted
How it was run: as §2

C33A = assay: Primary qHTS to identify gynecologic anti-cancer compounds using libraries of approved drugs and bioactive compounds (AID 1345084); conditions: Gynecologic cancer cell panel viability, ATPlite luminescence, 48 h; series mostly up to 57.5 µM; further: on the % scale 0 is the no-effect control and ±100 the full control effect; nearly all actives have a fitted effect of over 55% in size
How it was run: (§3)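 In this quantitative HTS, cell killing is estimated from loss of ATP-dependent luciferase light. Cells see five compound concentrations over a 48 h exposure.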

CAOV3 = assay: as above; conditions: Gynecologic cancer cell panel viability, ATPlite luminescence, 48 h; series mostly up to 57.5 µM
How it was run: as §3

CASKI = assay: as above; conditions: Gynecologic cancer cell panel viability, ATPlite luminescence, 48 h; series mostly up to 57.5 µM
How it was run: as §3

Es-2 = assay: as above; conditions: Gynecologic cancer cell panel viability, ATPlite luminescence, 48 h; series mostly up to 57.5 µM
How it was run: as §3

HeLa = assay: as above; conditions: Gynecologic cancer cell panel viability, ATPlite luminescence, 48 h; series mostly up to 57.5 µM
How it was run: as §3

O=C(NN1CCCCC1)c1nn(-c2ccc(Cl)cc2Cl)c(-c2ccc(C#Cc3ccc(C(F)(F)F)cc3)s2)c1CNS(=O)(=O)N1CCCC1
inactive: max response (CRL-7250) -7.83% | outcome (HEK293) | outcome (HaCat [1]) | max response (KB-3-1) 4.58% | outcome (NIH3T3 [2]) | outcome (HACAT [3]) | Potency (HEK293T) | outcome (NIH3T3 [4]) | Potency (C33A) | Potency (CAOV3) | Potency (CASKI) | Potency (Es-2) | Potency (HeLa)

Cc1cn2c(N)c(Cl)cc(C(=O)NCC3CCN(CC(C)C)CC3)c2n1
inactive: max response (CRL-7250) -6.05% | outcome (HEK293) | outcome (HaCat [1]) | max response (KB-3-1) -3.78% | outcome (NIH3T3 [2]) | outcome (HACAT [3]) | Potency (HEK293T) | outcome (NIH3T3 [4]) | Potency (C33A) | Potency (CAOV3) | Potency (CASKI) | Potency (Es-2) | Potency (HeLa)

COc1cc(N2CCC(O)CC2)ccc1Nc1cc(Nc2ccccc2S(=O)(=O)C(C)C)c2cc[nH]c2n1
active: Potency (CRL-7250) 33.1 µM | Potency (HEK293) 12.8 µM and 11.7 µM | Potency (HaCat [1]) 8.31 µM | Potency (KB-3-1) 14.3 µM | Potency (NIH3T3 [2]) 4.67 µM
inactive: max response (CRL-7250) -7.16% | Potency (C33A) | Potency (CAOV3) | Potency (CASKI) | Potency (Es-2) | Potency (HeLa)

NCc1ccc(OCCCc2sc(-c3ccc4c(c3)/C(=N/Nc3nc5ccccc5s3)CCC4)nc2C(=O)O)cc1
active: Potency (HEK293) 2.95 µM | Potency (HaCat [1]) 3.71 µM
inactive: max response (CRL-7250) -14.2% | max response (HaCat [1]) 0.629% | max response (KB-3-1) -25.7% | max response (NIH3T3 [2]) -6.71% | Potency (C33A) | Potency (Es-2)

CO/N=C(/C(=O)N[C@@H]1C(=O)N2C(C(=O)O)=C(CSC(=O)c3ccco3)CS[C@H]12)c1csc(N)n1
inactive: max response (CRL-7250) -7.13% and 1.26% | max response (HEK293) 3.45% and -9.59% | max response (HaCat [1]) 4.84% | outcome (HaCat [1]) inactive; activator | max response (KB-3-1) -14.5% | outcome (KB-3-1) | max response (NIH3T3 [2]) 0.301% and -3.25% | outcome (HACAT [3]) inactive; activator | Potency (C33A) | Potency (CAOV3) | Potency (CASKI) | Potency (Es-2) | Potency (HeLa)

CC(C)N(C[C@H]1O[C@@H](n2cnc3c(N)ncnc32)[C@H](O)[C@@H]1O)C1CC(CCc2nc3ccc(C(C)(C)C)cc3[nH]2)C1 (stereo partly specified)
inactive: max response (CRL-7250) -0.229% | outcome (CRL-7250) | max response (HaCat [1]) 3.92% | outcome (HaCat [1]) | max response (KB-3-1) 5.25% | max response (NIH3T3 [2]) -7.24% and -17.7% | outcome (HACAT [3]) | Potency (C33A) | Potency (CAOV3) | Potency (CASKI) | Potency (Es-2) | Potency (HeLa)
active: Potency (HEK293) 7.41 µM

NC1CCC(N[C@@H]2C[C@H]2c2ccccc2)CC1 (stereo partly specified)
inactive: max response (CRL-7250) 1.1% | outcome (CRL-7250) | max response (HEK293) -15.5% and -3.29% | max response (HaCat [1]) -1.71% | outcome (HaCat [1]) | max response (NIH3T3 [2]) 3.03% | outcome (NIH3T3 [2]) | outcome (HACAT [3]) | outcome (NIH3T3 [4]) | Potency (C33A) | Potency (CAOV3) | Potency (CASKI) | Potency (Es-2) | Potency (HeLa)

NS(=O)(=O)NCCNc1nonc1C(=Nc1ccc(F)c(Br)c1)NO
inactive: max response (CRL-7250) 3.38% and -8.95% | max response (HEK293) -61.6% | outcome (HEK293) | max response (HaCat [1]) -46.4% | outcome (HaCat [1]) | max response (KB-3-1) 4.58% and 8.99% | max response (NIH3T3 [2]) -8.59% and -38.3% | outcome (NIH3T3 [2]) | outcome (HACAT [3]) | Potency (HEK293T) | outcome (NIH3T3 [4]) | Potency (C33A) | Potency (CAOV3) | Potency (CASKI) | Potency (Es-2) | Potency (HeLa)

C=C1[C@@H]2CC[C@@]3(C)[C@H](c4ccoc4)OC(=O)C[C@]13O[C@H]1CC(=O)C(C)(C)[C@H](CC(=O)OC)[C@]12C
inactive: max response (CRL-7250) -0.448% | outcome (HEK293) | outcome (HaCat [1]) | max response (KB-3-1) -1.94% | outcome (NIH3T3 [2]) | outcome (HACAT [3]) inactive [at 17.4 µM] | Potency (HEK293T) | outcome (NIH3T3 [4]) inactive [at 17.4 µM] | Potency (C33A) | Potency (CAOV3) | Potency (CASKI) | Potency (Es-2) | Potency (HeLa)

COc1c(C)c(C(=O)c2ccc(N)c(C(=O)O)c2)n2ccccc12
inactive: max response (CRL-7250) -6.91% | max response (HEK293) -16.3% | max response (HaCat [1]) -0.372% | outcome (HaCat [1]) | max response (KB-3-1) 4.57% and 7.45% | outcome (HACAT [3]) | Potency (C33A) | Potency (CAOV3) | Potency (CASKI) | Potency (Es-2) | Potency (HeLa)

C[C@]12CCC[C@](C)(C(=O)O)C1CCC13C=C(CO)C(CCC12)C3 (stereo partly specified)
inactive: max response (CRL-7250) -11% | outcome (HEK293) | outcome (HaCat [1]) | max response (KB-3-1) 2.91% | outcome (NIH3T3 [2]) | outcome (HACAT [3]) | Potency (HEK293T) | outcome (NIH3T3 [4]) | Potency (C33A) | Potency (CAOV3) | Potency (CASKI) | Potency (Es-2) | Potency (HeLa)

Cc1nn(C)c2c1C(c1ccc(C(F)(F)F)cc1)C(C#N)=C(N)O2 (stereo unspecified)
inactive: max response (CRL-7250) 4.37% | outcome (CRL-7250) | max response (HEK293) -4.39% and 2.32% | max response (HaCat [1]) -6.13% and -14.3% | max response (KB-3-1) 9.42% | max response (NIH3T3 [2]) 1.84% | outcome (NIH3T3 [2]) | outcome (NIH3T3 [4]) | Potency (C33A) | Potency (CAOV3) | Potency (CASKI) | Potency (Es-2) | Potency (HeLa)
